Source: PubChem BioAssay (Tox21)
“And” between values parts separate entries of the source, which are not always exact repeats. Identical values can stand only once. Inconclusive results are not listed. Some compounds were tested as several samples or in several runs, with calls that do not always agree. The source made the active and inactive calls. Unless noted, the call rests on the fitted dose curve; in most records, active means well fitted curve in the direction sought with a large enough effect in the repeat runs; inconclusive means weak or mixed curves; inactive means no such curve, though single readings can be large; an effect the other way counts as inactive or inconclusive.

Assays:
[1] = qHTS assay to identify small molecule antagonists of the thyroid receptor (TR) signaling pathway - cell viability counter screen (AID 743064); further: nearly all actives have a fitted effect of over 50% in size; further: potency means the concentration at half of the fitted maximal effect
Outline: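 Plate GH3.TRE-Luc cells; incubate 4 h at 37 °C; add compound, then T3 to 1 nM final; incubate 23.5 h; add CellTiter-Fluor; incubate 30 min at 37 °C, 5% CO2; read fluorescence.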

[2] = qHTS assay to identify small molecule antagonists of the thyroid receptor (TR) signaling pathway (AID 743065); further: nearly all actives have a fitted effect of over 55% in size; further: potency means the concentration at half of the fitted maximal effect
Outline: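 GH3.TRE-Luc rat pituitary cells carrying two TR response elements driving luciferase were plated for 4 h, given compound plus 1 nM T3 (final), and incubated 23.5 h at 37 C. ONE-Glo luminescence measured reporter inhibition; CellTiter-Fluor fluorescence tracked cytotoxicity.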

[3] = test system: thyroid hormone receptor (rat, GH3 cells); assay: qHTS assay to identify small molecule agonists of the thyroid receptor (TR) signaling pathway (AID 743066; calls by dose curve; further: potency means the concentration at half of the fitted maximal effect)
[4] = qHTS assay to identify small molecule antagonists of the estrogen receptor alpha (ER-alpha) signaling pathway - cell viability counter screen (AID 743074; calls by dose curve;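 further: HEK293 cells carrying ER-alpha-UAS-bla reporter stimulated with 17beta-estradiol; nearly all actives have a fitted effect of over 45% in size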; further: potency means the concentration at half of the fitted maximal effect)
[5] = qHTS assay to identify small molecule antagonists of the estrogen receptor alpha (ER-alpha) signaling pathway using the BG1 cell line - cell viability counter screen (AID 743081);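 further: compound given together with 17beta-estradiol as the ER stimulus; series mostly up to about 70 µM; nearly all actives have a fitted effect of over 45% in size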
Aromatase (Homo sapiens) = Aromatase (Homo sapiens) (UniProt P11511); assay: qHTS assay to identify aromatase inhibitors (AID 743083); further: nearly all actives have a fitted effect of over 55% in size; further: potency means the concentration at half of the fitted maximal effect
[6] = qHTS assay to identify aromatase inhibitors - cell viability counter screen (AID 743084);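 further: cells stimulated with testosterone during compound exposure; nearly all actives have a fitted effect of over 55% in size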; further: potency means the concentration at half of the fitted maximal effect
[7] = molecular target: Aryl hydrocarbon receptor (Homo sapiens) (UniProt P35869); assay: qHTS assay to identify small molecule that activate the aryl hydrocarbon receptor (AhR) signaling pathway (AID 743085); further: nearly all actives have a fitted effect of over 15% in size; further: potency means the concentration at half of the fitted maximal effect;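 on activation: HG2L7.5c1 human HepG2 liver cells with stably integrated DRE-driven firefly reporter; series mostly up to about 70 µM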
Outline: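 Steps: seed HepG2-AhR-luc cells; allow 5 h at 37C; pin-transfer test compound or vehicle; incubate 24 h at 37C; add viability dye (30 min, 37C) and read fluorescence; add luciferase substrate (30 min, RT) and read luminescence.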

[8] = qHTS assay to identify small molecule that activate the aryl hydrocarbon receptor (AhR) signaling pathway - cell viability counter screen (AID 743086);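 further: HepG2 liver cells carrying the AhR DRE luciferase reporter; series mostly up to about 70 µM; nearly all actives have a fitted effect of over 45% in size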
Outline: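 HepG2-AhR-luc (HG2L7.5c1) cells, 4000/well, were preincubated 5 h at 37C, exposed to compound in qHTS format for 24 hr at 37C, then given CellTiter-Fluor for 30 min; viability was read as fluorescence in the reporter wells.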

[9] = molecular target: Peroxisome proliferator-activated receptor gamma (Homo sapiens) (UniProt P37231); assay: qHTS assay to identify small molecule agonists of the peroxisome proliferator-activated receptor gamma (PPARg) signaling pathway (AID 743094; active means well fitted activation curve with a large enough effect in the signal ratio in the repeat runs, not every such curve was filed as active; the % refers to the signal ratio)
Outline: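 Agonism was assessed in a beta-lactamase reporter system, HEK293H cells with a stably integrated UAS-bla construct under PPARg control; the 17 h treatment at 37C preceded a 1 h room-temperature FRET substrate read.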

[10] = qHTS assay to identify small molecule antagonists of the peroxisome proliferator-activated receptor gamma (PPARg) signaling pathway - cell viability counter screen (AID 743194); further: nearly all actives have a fitted effect of over 55% in size; further: potency means the concentration at half of the fitted maximal effect
Outline: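 PPARg-UAS-bla HEK293H cells were plated, rested 5 h at 37 C, then treated with compounds plus rosiglitazone (50 nM final) for 17 h at 37 C; viability was then read by CellTiter-Glo luminescence after 30 min at room temperature.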

[11] = qHTS assay for small molecule agonists of the antioxidant response element (ARE) signaling pathway (AID 743202; active means well fitted activation curve with a large enough effect in the signal ratio in the repeat runs, not every such curve was filed as active; the % refers to the signal ratio; further: potency means the concentration at half of the fitted maximal effect)
Outline: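 Following a 16 h, 37 C exposure of reporter HepG2 cells (ARE-driven beta-lactamase, 2,000 cells/well) to compounds, FRET substrate was applied for 2 h at room temperature and fluorescence intensity recorded.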

[12] = qHTS assay to identify small molecule agonists of the peroxisome proliferator-activated receptor delta (PPARd) signaling pathway - cell viability counter screen (AID 743211); further: nearly all actives have a fitted effect of over 55% in size; further: potency means the concentration at half of the fitted maximal effect
Outline: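 Viability of GeneBLAzer PPARd UAS-bla HEK293H cells was assessed after 17 h compound incubation at 37C, using CellTiter-Glo reagent added after the reporter read and luminescence recorded 30 min later.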

[13] = molecular target: Estrogen receptor (Homo sapiens) (UniProt P03372); assay: qHTS assay to identify small molecule agonists of the estrogen receptor alpha (ER-alpha) signaling pathway using the BG1 cell line (AID 743079); further: nearly all actives have a fitted effect of over 20% in size
[14] = qHTS assay to identify small molecule antagonists of the estrogen receptor alpha (ER-alpha) signaling pathway using the BG1 cell line (AID 743080; calls by dose curve; further: series mostly up to about 70 µM; nearly all actives have a fitted effect of over 25% in size)
Outline: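 Antagonist mode: compounds in DMSO were pinned onto BG1-Luc-4E2 cells alongside 17beta-estradiol agonist, incubated 21.5 h, and ERE-driven luciferase measured with ONE-Glo. Cytotoxicity was multiplexed using CellTiter-Fluor fluorescence.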

[15] = qHTS assay for small molecule activators of the heat shock response signaling pathway - cell viability counter screen (AID 743209); further: potency means the concentration at half of the fitted maximal effect; nearly all actives have a fitted effect of over 50% in size
Outline: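 Compounds dissolved in DMSO were added to overnight-plated HSE-bla HeLa cells and left 5 h at 37 C. Cell viability was quantified by luminescence using CellTiter-Glo.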

Measured: Potency

Chain of Aromatase (Homo sapiens) (P11511 whole entry, looked up): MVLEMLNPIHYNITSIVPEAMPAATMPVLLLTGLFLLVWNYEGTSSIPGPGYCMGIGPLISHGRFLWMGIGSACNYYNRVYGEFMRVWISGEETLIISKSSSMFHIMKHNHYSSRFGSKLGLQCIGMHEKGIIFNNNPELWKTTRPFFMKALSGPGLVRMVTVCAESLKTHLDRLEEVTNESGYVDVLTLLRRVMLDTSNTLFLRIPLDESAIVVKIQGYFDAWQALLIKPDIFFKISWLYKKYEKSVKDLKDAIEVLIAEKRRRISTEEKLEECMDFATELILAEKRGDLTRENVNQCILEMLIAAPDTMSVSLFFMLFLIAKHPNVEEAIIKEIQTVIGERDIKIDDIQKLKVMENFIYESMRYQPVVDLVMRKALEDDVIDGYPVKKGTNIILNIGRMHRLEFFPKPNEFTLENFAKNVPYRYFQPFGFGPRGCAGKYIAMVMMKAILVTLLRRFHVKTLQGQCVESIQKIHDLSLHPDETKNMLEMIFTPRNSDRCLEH
Chain of Peroxisome proliferator-activated receptor gamma (Homo sapiens) (P37231 whole entry, looked up): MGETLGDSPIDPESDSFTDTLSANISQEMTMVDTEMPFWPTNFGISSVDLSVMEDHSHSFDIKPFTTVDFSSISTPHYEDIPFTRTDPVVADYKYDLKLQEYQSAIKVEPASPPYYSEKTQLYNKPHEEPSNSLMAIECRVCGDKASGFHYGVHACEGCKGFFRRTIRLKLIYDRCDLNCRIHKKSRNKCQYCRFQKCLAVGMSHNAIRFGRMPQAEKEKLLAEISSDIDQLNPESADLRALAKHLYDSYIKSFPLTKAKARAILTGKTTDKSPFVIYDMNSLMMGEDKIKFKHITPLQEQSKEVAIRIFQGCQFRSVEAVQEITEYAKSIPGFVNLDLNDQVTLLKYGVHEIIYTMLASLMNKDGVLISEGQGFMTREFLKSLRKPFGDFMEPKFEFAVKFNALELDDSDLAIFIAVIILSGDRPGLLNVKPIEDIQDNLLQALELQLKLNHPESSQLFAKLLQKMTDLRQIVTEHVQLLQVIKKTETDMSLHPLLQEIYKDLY
Chain of Aryl hydrocarbon receptor (Homo sapiens) (P35869 whole entry, looked up): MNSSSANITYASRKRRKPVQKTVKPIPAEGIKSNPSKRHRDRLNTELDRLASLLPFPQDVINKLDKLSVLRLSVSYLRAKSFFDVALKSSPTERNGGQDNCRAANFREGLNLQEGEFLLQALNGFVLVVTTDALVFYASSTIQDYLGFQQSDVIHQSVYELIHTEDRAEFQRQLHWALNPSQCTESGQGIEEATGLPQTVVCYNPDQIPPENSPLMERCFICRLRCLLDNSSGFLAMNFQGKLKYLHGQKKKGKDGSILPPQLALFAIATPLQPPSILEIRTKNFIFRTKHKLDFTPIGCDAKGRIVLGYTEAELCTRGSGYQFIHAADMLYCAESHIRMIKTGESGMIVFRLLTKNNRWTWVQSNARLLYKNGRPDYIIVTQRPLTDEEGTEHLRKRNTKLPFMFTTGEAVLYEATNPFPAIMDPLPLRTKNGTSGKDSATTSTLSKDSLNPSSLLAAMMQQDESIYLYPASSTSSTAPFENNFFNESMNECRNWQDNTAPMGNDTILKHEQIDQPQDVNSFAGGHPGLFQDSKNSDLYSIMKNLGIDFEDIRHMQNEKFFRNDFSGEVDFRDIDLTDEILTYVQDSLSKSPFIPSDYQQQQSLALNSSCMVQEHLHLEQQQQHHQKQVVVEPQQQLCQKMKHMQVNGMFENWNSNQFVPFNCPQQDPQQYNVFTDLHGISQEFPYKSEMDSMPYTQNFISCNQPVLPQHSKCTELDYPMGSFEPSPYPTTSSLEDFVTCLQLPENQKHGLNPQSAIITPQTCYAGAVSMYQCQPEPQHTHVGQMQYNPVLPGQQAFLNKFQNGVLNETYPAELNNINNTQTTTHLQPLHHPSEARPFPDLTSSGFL
Chain of Estrogen receptor (Homo sapiens) (P03372 whole entry, looked up): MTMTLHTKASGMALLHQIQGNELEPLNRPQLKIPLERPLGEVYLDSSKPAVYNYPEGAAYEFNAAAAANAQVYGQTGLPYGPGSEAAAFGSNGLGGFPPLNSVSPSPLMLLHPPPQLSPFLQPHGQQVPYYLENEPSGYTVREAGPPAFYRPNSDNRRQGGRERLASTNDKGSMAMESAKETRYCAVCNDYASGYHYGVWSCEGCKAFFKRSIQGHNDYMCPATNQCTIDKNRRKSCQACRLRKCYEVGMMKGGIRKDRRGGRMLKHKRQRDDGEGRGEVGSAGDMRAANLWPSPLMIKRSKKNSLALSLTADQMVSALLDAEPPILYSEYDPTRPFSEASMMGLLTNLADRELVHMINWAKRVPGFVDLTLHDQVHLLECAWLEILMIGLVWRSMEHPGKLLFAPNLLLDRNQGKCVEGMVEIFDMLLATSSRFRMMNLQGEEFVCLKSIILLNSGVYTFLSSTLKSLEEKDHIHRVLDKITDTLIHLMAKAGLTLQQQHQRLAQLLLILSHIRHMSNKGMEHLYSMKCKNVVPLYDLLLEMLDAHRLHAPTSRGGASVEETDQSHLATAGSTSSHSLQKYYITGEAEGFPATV

CC1(C)C[C@@H]1C(=O)N/C(=C\CCCCSC[C@H](N)C(=O)O)C(=O)O
inactive: [1] | [2] | [3] | [4] | [5] | Aromatase (Homo sapiens) | [6] | [7] | [8]

CCN(CC)C(=O)[C@]1(c2ccccc2)C[C@@H]1CN
inactive: [1] | [2] | [3] | [4] | [5] | [8]

FC(F)(F)COCC(F)(F)F
not listed: [10] | [11] | [12] | [13] | [14] | [15]
inactive: all other assays above

CCC(NC(C)C)C(O)c1ccc(O)c(O)c1 (centres undefined)
inactive: [1] | [2] | [3] | [4] | [5] | Aromatase (Homo sapiens) | [6] | [7] | [8]

c1ccc2cc3c4ccccc4c4ccccc4c3cc2c1
active: [7] 97.3 nM | [11] 1.94 µM
not listed: Aromatase (Homo sapiens) | [9] | [13] | [14] | [15]
inactive: all other assays above

NCC[C@H](O)C(=O)N[C@@H]1C[C@H](N)[C@@H](O[C@H]2O[C@H](CN)CC[C@H]2N)[C@H](O)[C@H]1O[C@H]1O[C@H](CO)[C@@H](O)[C@H](N)[C@H]1O
not listed: [10] | [11] | [12] | [13] | [14] | [15]
inactive: all other assays above

NC(=O)[C@H]1O[C@@H](O)[C@H](O)[C@@H](O)[C@@H]1O
not listed: [10] | [11] | [12] | [13] | [14] | [15]
inactive: all other assays above

C=N[C@@H](C(=O)N[C@@H]1C(=O)N2[C@@H]1SC(C)(C)[C@@H]2C(=O)O)c1ccccc1
inactive: [1] | [2] | [3] | [4] | [5] | Aromatase (Homo sapiens) | [6] | [7] | [8]

O=C1OC(O)C(C(Cl)Cl)=C1Cl (centres undefined)
active: [1] 31.6 µM | [2] 22.4 µM
inactive: [3] | [4] | [13] | [14] | [5] | [7]

CNC(=O)OCc1cccc(COC(=O)NC)n1
not listed: [10] | [11] | [12] | [13] | [14] | [15]
inactive: all other assays above

CSCC[C@H](NC(=O)[C@H](Cc1ccc(OS(=O)(=O)O)cc1)NC(=O)[C@@H](N)CC(=O)O)C(=O)NCC(=O)N[C@@H](Cc1c[nH]c2ccccc12)C(=O)N[C@@H](CCSC)C(=O)N[C@@H](CC(=O)O)C(=O)N[C@@H](Cc1ccccc1)C(N)=O
inactive and 11.9 µM (active): [3]
not listed: [10] | [11] | [12] | [13] | [14] | [15]
inactive: all other assays above

CNCC(=O)N[C@@H](CCCN=C(N)N)C(=O)N[C@H](C(=O)N[C@@H](Cc1ccc(O)cc1)C(=O)N[C@H](C(=O)N[C@@H](Cc1cnc[nH]1)C(=O)N1CCC[C@H]1C(=O)N[C@@H](C)C(=O)O)C(C)C)C(C)C
not listed: [10] | [11] | [12] | [13] | [14] | [15]
inactive: all other assays above

CCOC(=O)[C@H](CCc1ccccc1)N[C@@H](C)C(=O)N1[C@H](C(=O)O)C[C@H]2CCCC[C@@H]21
not listed: [10] | [11] | [12] | [13] | [14] | [15]
inactive: all other assays above

O=c1[nH]c(=O)n([C@H]2C[C@H](O)[C@@H](CO)O2)cc1/C=C/Br
not listed: [10] | [11] | [12] | [13] | [14] | [15]
inactive: all other assays above

CN(C)CCc1c[nH]c2ccc(Cn3cncn3)cc12
not listed: [10] | [11] | [12] | [13] | [14] | [15]
inactive: all other assays above

C=C1C(CCl)(CCl)C2(Cl)C(Cl)C(Cl)C1(Cl)C2(Cl)Cl (centres undefined)
inactive: [3] | [5] | [7] | [8]
active: [1] 5.96 µM and 67.8 µM | [2] 5.31 µM and 48 µM | [4] 23.9 µM | Aromatase (Homo sapiens) 29.8 µM and 60.4 µM | [6] 53.8 µM | [10] 54.3 µM | [15] 54.3 µM | [12] 34.3 µM
